{"source": "PubChem BioAssay (EPA / NIEHS)", "note": "The source made the active and inactive calls. Rule for the calls: active = hit-call score of the fitted dose curve at least 0.9, where 1 is the maximum; inactive = score below 0.9.", "data": [{"read-out": "3-Hydroxy-3-Methylglutaryl-CoA Synthase 2 (HMGCS2), HMGCS2 (gene 3158)", "assay": "LTEA_HepaRG_HMGCS2: Life Technologies and Expression Analysis (LTEA) Assay for 3-Hydroxy-3-Methylglutaryl-CoA Synthase 2 (HMGCS2) using HepaRG (AID 2283504)", "details": "mRNA level, 48 h; actives raise or lower the signal", "procedure": "LTEA_HepaRG is a cell based, multiplexed-readout assay that uses HepaRG, a human liver cell line, with measurements taken at 48 hours after chemical dosing on a 96-well plate.LTEA_HepaRG_HMGCS2 is one of 102 assay component(s) measured in the LTEA HepaRG cell culture assay. It is a marker of Steatosis.Data from the assay component LTEA_HepaRG_HMGCS2 was analyzed into 1 endpoint. This assay endpoint, LTEA_HepaRG_HMGCS2, was analyzed with bidirectional fitting relative to DMSO as the negative control and baseline of activity. Using a type of inducible reporter, measures of mRNA induction for gain or loss-of-signal activity can be used to understand regulation of transcription factor activity. To generalize the intended target to other relatable targets, this assay endpoint is annotated to the lyase intended target family, where the subfamily is HMG-CoA synthase.\nA total of 1060 chemcials from the ToxCast library were tested in eight-point concentration-response experiments. Cell culture and cytotoxicity assays were conducted at Thermo Fisher Scientific's Custom Services facility (Madison, WI). A single lot of human HepaRG cells (Thermo Fisher Scientific, Frederick, MD) was used for the cell culture experiments. 96-well format collagen type I coated plates of human HepaRG cells were prepared using established methods. Briefly, cryopreserved HepaRG cells were thawed, plated at a density of approximately 100,000 cells/well in HepaRG Thaw, Plate, and General Purpose media (HPRG770, Thermo Fisher Scientific), and incubated for 48 hours. 0.5% DMSO was selected as vehicle control to balance the requisite need of DMSO in HepaRG cultures to maintain differentiation (for example, baseline metabolism, proportions of hepatocytes vs. cholangiocytes), while enabling further hepatic receptor pathway activation (for example, PXR and CAR) in response to chemical exposure. 48 hours after plating, the culture medium was replaced with HepaRG Serum-Free Incudtion Media. Cells were exposed to each test chemical in duplicate and maintained in CO2 incubators for another 48 hours. Chemical plates were thawed to room temperature and 200x concentrations of treatment groups were prepared. 8-point conentration-reponse curves were made with the highest exposure at 100 uM, followed by half-log dilutions, all in 0.5% DMSO. Each test plate contained variouse controls, induction positive controls (1mM phenobarbital), cytotoxicity positive controls ([…] aflatoxin B1), vehicle controls (0.5% DMSO), and total lysis controls (0.5% DMSO). Cell morphology images were taken using an Essen IncuCyte FLR automated microscope, with six 96-well plates imaged in about 24 minutes. Images were captured and exported and JPEG files. Spent culture media was transfered to black-well plates for the LDH assay, and remaining media was sorted at -80 C for later use. Cells were treated with RLT buffer and frozen until shipped for gene expression analysis. Total RNA was isolated from the cell suspension in 75 uL of Buffer RLT (Qiagen, Germantown, MD 20874) by Quintiles/Expression Analysis (Durham, NC) using a custom isolation procedure. Total RNA from each plate well was transferred to a preamplification plate. Fluidigm's 96.96 Dynamic ArrayTM (Fluidigm, Amsterdam, the Netherlands) technology was used for gene expression analyses by quantitative reverse transcription polymerase chain reaction (qRT-PCR, performed by Quintiles/Expression Analysis, Durham, NC)89. Standard TaqManTM Assays (Applied Biosystems/ThermoFisher Scientific, Foster City, CA) were used to assess the expression of 93 genes selected based on their selectivity and sensitivity to important hepatic receptors known to be modulated by environmental chemicals; importance in human hepatocyte functionality; and hepatotoxicity. […]", "values": [{"smiles": "CCCCCCOCCO", "outcome": "inactive"}, {"smiles": "Cc1ccc(Cl)cc1", "outcome": "inactive"}, {"smiles": "c1cc(-c2ccncc2)ccn1", "outcome": "inactive"}, {"smiles": "Clc1cc(Cl)c(Cl)cc1Cl", "outcome": "inactive"}, {"smiles": "COc1ccc(C)cc1N", "outcome": "inactive"}, {"smiles": "CNCc1cc(F)ccc1Oc1ccc(Cl)c(Cl)c1", "AC50": "88.6 µM (active)"}, {"smiles": "CC1=C(/C=C/C(C)=C/C=C/C(C)=C/CO)C(C)(C)CCC1", "outcome": "inactive"}, {"smiles": "CCCCCCCC=O", "outcome": "inactive"}, {"smiles": "Oc1ccc2ccccc2c1N=Nc1ccccc1", "AC50": "14.8 µM (active)"}, {"smiles": "Cc1cc(=O)[nH]c(=S)[nH]1", "outcome": "inactive"}, {"smiles": "NC(=O)Cn1c(=O)cc(CCN2CCN(c3nccc4sccc34)CC2)c2ccc(F)cc21", "AC50": "50 µM (active)"}, {"smiles": "Cc1ccccc1Cl", "outcome": "inactive"}, {"smiles": "NCCO", "outcome": "inactive"}, {"smiles": "O=[N+]([O-])C(CO)(CO)CO", "outcome": "inactive"}, {"smiles": "O=c1[nH]cc(F)c(=O)[nH]1", "AC50": "51 µM (active)"}, {"smiles": "CC1(C)NC(=O)NC1=O", "outcome": "inactive"}, {"smiles": "Cc1nc(C)nc(N2C[C@@H](C)N(c3ccnc([C@@H](C)O)n3)[C@@H](C)C2)n1", "outcome": "inactive"}, {"smiles": "CCOC(=O)CCC(=O)OCC", "outcome": "inactive"}, {"smiles": "O=C(OCCCCCOC(=O)c1ccccc1)c1ccccc1", "outcome": "inactive"}, {"smiles": "C[C@]12C=CC(=O)C=C1CC[C@@H]1[C@@H]2C(=O)C[C@@]2(C)[C@H]1CC[C@]2(O)C(=O)CO", "outcome": "inactive"}, {"smiles": "CCCCC(CC)COC(=O)CC(C(=O)OCC(CC)CCCC)S(=O)(=O)O", "note": "(stereo not given)", "AC50": "79.6 µM (active)"}, {"smiles": "COc1cc(C=O)ccc1O", "outcome": "inactive"}, {"smiles": "CC1(C)CC(N=C=O)CC(C)(CN=C=O)C1", "note": "(stereo not given)", "outcome": "inactive"}, {"smiles": "CCCCCCCCCCCCCCCCCC(=O)O", "outcome": "inactive"}, {"smiles": "Cc1ccc(C(C)C)c(O)c1", "outcome": "inactive"}, {"smiles": "COCCOCCOC", "outcome": "inactive"}, {"smiles": "COc1cc(S(=O)(=O)O)c(C)cc1N=Nc1c(O)ccc2cc(S(=O)(=O)O)ccc12", "outcome": "inactive"}, {"smiles": "Cc1cc(NC(=O)C(=O)O)cc(C)c1Oc1ccc(O)c2c1CCC2", "AC50": "0.00423 µM (active)"}, {"smiles": "FC(F)(F)C(F)(F)C(F)(F)C(F)(F)C(F)(F)C(F)(F)CCI", "outcome": "inactive"}, {"smiles": "CC=Cc1ccc(O)c(OC)c1", "outcome": "inactive"}, {"smiles": "CC(=O)OCCOCCOCCOC(C)=O", "outcome": "inactive"}, {"smiles": "C=CCOC(=O)c1ccccc1C(=O)OCC=C", "outcome": "inactive"}, {"smiles": "Cc1cccc([N+](=O)[O-])c1C", "outcome": "inactive"}, {"smiles": "O=c1c(O)c(-c2ccc(O)c(O)c2)oc2cc(O)cc(O)c12", "outcome": "inactive"}, {"smiles": "COc1ccc(S(=O)(=O)N2C(=O)[C@@](c3ccccc3OC)(N3C[C@H](O)C[C@H]3C(=O)N(C)C)c3cc(Cl)ccc32)c(OC)c1", "AC50": "15.8 µM (active)"}, {"smiles": "CCc1c(C(=O)NN2CCCCC2)nn(-c2ccc(Cl)cc2Cl)c1-c1ccc(Br)cc1", "AC50": "23.7 µM (active)"}, {"smiles": "CN1CCCC1=O", "outcome": "inactive"}, {"smiles": "CCOC(=O)C(C)(C)Oc1ccc(Cl)cc1", "AC50": "9.92 µM (active)"}, {"smiles": "CCCCCC(=O)O", "outcome": "inactive"}, {"smiles": "Cc1c(C(=O)O)c(O)cc2c1C(=O)c1c(O)c([C@@H]3O[C@H](CO)[C@@H](O)[C@H](O)[C@H]3O)c(O)c(O)c1C2=O", "outcome": "inactive"}]}]}
